Screening data as filed in PubChem.
ST2 inh: blocks human ST2 binding to IL-33. Q01638. AlphaLISA ST2-Fc/biotin-IL-33 interaction, 1 h. inhibition, % for hits at 17 µM. 2.3% of 78,000 active; in the data active means inhibition above about 30%
Target sequence (Q01638 whole entry, looked up): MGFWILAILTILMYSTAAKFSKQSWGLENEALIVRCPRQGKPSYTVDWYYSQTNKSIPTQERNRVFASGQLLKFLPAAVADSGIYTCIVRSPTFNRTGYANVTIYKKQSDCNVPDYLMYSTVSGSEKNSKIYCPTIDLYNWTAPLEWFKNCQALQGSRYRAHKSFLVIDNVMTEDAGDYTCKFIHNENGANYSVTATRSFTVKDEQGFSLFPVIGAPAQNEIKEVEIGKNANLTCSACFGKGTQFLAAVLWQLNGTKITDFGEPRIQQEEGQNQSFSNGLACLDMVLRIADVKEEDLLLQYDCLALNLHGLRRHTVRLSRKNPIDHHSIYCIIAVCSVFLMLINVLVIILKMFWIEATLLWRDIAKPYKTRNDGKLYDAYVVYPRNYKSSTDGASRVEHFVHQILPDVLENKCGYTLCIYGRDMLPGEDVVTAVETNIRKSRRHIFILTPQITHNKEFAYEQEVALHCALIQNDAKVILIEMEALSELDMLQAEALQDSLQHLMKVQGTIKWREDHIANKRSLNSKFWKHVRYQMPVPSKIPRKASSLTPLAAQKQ
An asterisk follows results filed as active; ! = a repeat was not active. Only a selection was taken, and hits are over-represented in it overall.

What do the screens show for `O=c1c2c(nc(SCc3ccc(F)cc3)n1-c1ccc(F)cc1)CCS2`?
ST2 inh: inactive

What do the screens show for `O=C(Nc1ccccn1)c1cccc(S(=O)(=O)N2CCCCC2)c1`?
ST2 inh: inactive

Results for CCOC(=O)CSc1nc2c(c(=O)n1-c1ccc(C)cc1)SCC2 ?
ST2 inh: inactive

What do the screens show for `COC(=O)c1c[nH]n2c(=O)c(Cc3ccccc3C)c(C)nc12`?
ST2 inh: 53%*

Results for Fc1cccc2sc(Nc3nc(-c4ccncc4)cs3)nc12 ?
ST2 inh: inactive

What do the screens show for `O=C(CCCc1ccccc1)Nc1ccccc1-c1ccccc1`?
ST2 inh: inactive

How did Cc1onc(-c2ccccc2)c1C(=O)Nc1cc2cccc([N+](=O)[O-])c2oc1=O do in these assays?
ST2 inh: 46%*

Results for Cc1ccc2c(c1)C1C=CCC1C(c1ccccc1Cl)N2 (configuration not stated) ?
ST2 inh: 33%*

Results for CCOc1ccc2nc(N3CCCC(N4CCN(c5nonc5C)CC4)CC3)nc(C)c2c1 (configuration not stated) ?
ST2 inh: inactive

How did COc1ccc(CNc2ccc3c(c2)ncn3C)cc1OC do in these assays?
ST2 inh: inactive

Results for O=[N+]([O-])c1cc(C=Nc2ccc(Br)cc2)ccc1Br ?
ST2 inh: inactive

Results for COc1ccc(Nc2cc(C)nc(Nc3ccc(NC(=O)c4ccc(F)cc4)cc3)n2)cc1 ?
ST2 inh: inactive

Results for C[C@@H]1O[C@@H](O[C@@H]2[C@@H](O)[C@H](OCCc3ccc(O)c(O)c3)O[C@H](CO[C@@H]3OC[C@](O)(CO)[C@H]3O)[C@H]2OC(=O)/C=C/c2ccc(O)c(O)c2)[C@H](O)[C@H](O)[C@H]1O ?
ST2 inh: inactive

What do the screens show for `CC(Sc1nc2c(c(=O)n1-c1ccc(F)cc1)SCC2)c1ccccc1` (configuration not stated)?
ST2 inh: inactive

Results for O=C(CN(c1ccc(F)cc1)S(=O)(=O)c1ccccc1)N1CCCCC1 ?
ST2 inh: inactive

Results for CCc1cccc(OCC(=O)Nc2cc(OC)c(OC)cc2C(=O)O)c1 ?
ST2 inh: inactive

How did CC1CC(C)CN(C(=O)c2ccc([N+](=O)[O-])cc2)C1 (configuration not stated) do in these assays?
ST2 inh: inactive

How did COc1ccc(Nc2nc(-c3cccc([N+](=O)[O-])c3)cs2)cc1 do in these assays?
ST2 inh: 38%*

What do the screens show for `O=C(COc1ccccc1)Nc1ccc(Cl)cc1`?
ST2 inh: inactive

What do the screens show for `COc1cccc(NC(=O)N[C@H]2C[C@@H](c3nc(-c4ccccc4)no3)N(C)C2)c1`?
ST2 inh: inactive

How did CCOc1ccc(S(=O)(=O)Nc2ccc(Cl)c(C(F)(F)F)c2)c2cccnc12 do in these assays?
ST2 inh: inactive

Results for COc1ccc(Nc2cc(C)nc(Nc3ccc(NC(=O)CCC4CCCC4)cc3)n2)cc1 ?
ST2 inh: 30%*

What do the screens show for `COc1cc(OC)c(OC)cc1CN1CCN(c2ccccn2)CC1`?
ST2 inh: inactive

What do the screens show for `Cc1ccc(-n2c(SCc3ccc(F)cc3)nc3c(c2=O)SCC3)cc1`?
ST2 inh: 31%*!

How did COc1cc(NC(=O)Nc2nc3c(s2)C[C@]2(C)CC[C@@H]4[C@H](OC(=O)[C@H]4C)[C@H]2[C@@H]3C)cc(OC)c1 do in these assays?
ST2 inh: inactive

Results for CCN(Cc1nccn1C)C(=O)c1ccc(NC(C)c2cnn(C)c2)nc1 (configuration not stated) ?
ST2 inh: inactive

What do the screens show for `N#C/C(=C\c1cc2c(cc1Br)OCO2)c1nc2ccccc2[nH]1`?
ST2 inh: inactive

How did O=C(N[C@H]1C[C@H]2C(=O)NC[C@@H](CCC(=O)N3CCN(c4ccccn4)CC3)N2C1)C1CC1 do in these assays?
ST2 inh: inactive

Results for O=C(CSc1ccc2nnc(-c3cccnc3)n2n1)N1CCCCC1c1ccc(F)cc1 (configuration not stated) ?
ST2 inh: inactive

How did CC1CCCN(S(=O)(=O)c2cc(Br)ccc2Br)C1 (configuration not stated) do in these assays?
ST2 inh: inactive

What do the screens show for `CC(=O)N1c2ccccc2NC2=C(C(=O)CCC2)C1c1ccco1` (configuration not stated)?
ST2 inh: inactive

What do the screens show for `COc1ccc(N2C(=O)Nc3ccccc3C2(O)C(=O)NC2CCCc3ccccc32)c(OC)c1` (configuration not stated)?
ST2 inh: inactive

What do the screens show for `O=C1C2=C(Nc3[nH]n(-c4ccccc4)c(=O)c3C2c2ccc([N+](=O)[O-])cc2)c2ccccc21` (configuration not stated)?
ST2 inh: 47%*

Results for O=C1CN(C(=O)c2ccccc2)C(=O)CN1C(=O)c1ccccc1 ?
ST2 inh: inactive

How did c1cnn(CC2CN(Cc3cc4n(n3)CCCNC4)CCCO2)c1 (configuration not stated) do in these assays?
ST2 inh: inactive

How did O=C(CCNc1cc(C2CCNCC2)ncn1)NC1CCCCC1 do in these assays?
ST2 inh: inactive

How did Cc1ccc(C2=N/C(=C\c3ccco3)C(=O)O2)cc1[N+](=O)[O-] do in these assays?
ST2 inh: inactive

What do the screens show for `Cc1ccc(C(=O)N2N=C(c3ccc(Br)cc3)CC2(O)C(F)(F)F)o1` (configuration not stated)?
ST2 inh: inactive

How did COc1ccc(C)cc1S(=O)(=O)N1CCN(c2nc(C)cc(N3CCOCC3)n2)CC1 do in these assays?
ST2 inh: inactive

What do the screens show for `Cc1ccc(CCNC(=O)c2ccc3c(c2)ncn3C2CCCC2)cc1`?
ST2 inh: inactive

Results for c1ccc(OCCCn2ccnc2)cc1 ?
ST2 inh: inactive

Results for Cc1c(N=Cc2ccc(Cl)o2)c(=O)n(-c2ccccc2)n1C ?
ST2 inh: inactive

How did CCN(Cc1ccccc1)C(=O)C1(S(=O)(=O)c2ccc(Cl)cc2)CC1 do in these assays?
ST2 inh: inactive

Results for N#CC1=C2SCN(Cc3ccccc3)CN2C(=O)CC1c1ccccc1 (configuration not stated) ?
ST2 inh: inactive

How did O=C(NCc1cccs1)c1cc(-c2ccc(Cl)s2)nc2ccccc12 do in these assays?
ST2 inh: 30%*!

Results for c1cnc(Nc2nc(-c3ccncc3)cs2)nc1 ?
ST2 inh: inactive

How did COc1ccc2c(=O)c(-c3ccccc3)c(C(F)(F)F)oc2c1C do in these assays?
ST2 inh: inactive

What do the screens show for `O=C(Nc1nc2ccc(F)cc2s1)c1ccc(S(=O)(=O)N2CCc3ccccc3C2)cc1`?
ST2 inh: inactive

Results for O=c1[nH]c(=O)c2nc3c(ccc4nsnc43)nc2[nH]1 ?
ST2 inh: inactive

How did CC(C)C1(O)C=C2C(=O)CC3C(C)(C(=O)O)CCCC3(C)C2CC1 (configuration not stated) do in these assays?
ST2 inh: 30%*

Results for Cn1c(=O)c2c(nc3n(Cc4ccccc4)c(-c4ccc(F)cc4)cn23)n(C)c1=O ?
ST2 inh: inactive

What do the screens show for `COc1ccc(-c2nc3sc(-c4ccc(OC)c(OC)c4)nc3s2)cc1OC`?
ST2 inh: inactive

How did O=C(C#Cc1ccc([N+](=O)[O-])cc1)c1ccccc1 do in these assays?
ST2 inh: 33%*
